Shown is part of a subset that was picked to be rich in hits.
RBX1-CUL1 inh: inhibitors of human ROC1-CUL1 ubiquitin ligase activity; E3 ubiquitin-protein ligase RBX1 (Homo sapiens) + Cullin-1 (Homo sapiens), P62877+Q13616; in vitro K48 di-Ub FRET, acceptor:donor ratio, 45 min; inhibition, % at 10 µM; actives 0.6% (n = 140,000); in the data active = inhibition above about 25%
Each line names hits and unclear results; the compound was inactive in the other large screens.

O=C1C(Cl)=CC(=NS(=O)(=O)c2cccs2)c2ccccc21	RBX1-CUL1 inh 41.4
C=CCOc1c(Br)cc(CNC(C)(C)C)cc1OCC	RBX1-CUL1 inh 66.2
Cc1ccc(NC(=O)CN2C(=O)c3ccccc3C2=O)cc1Cl	none
Cc1onc(-c2c(F)cccc2Cl)c1C(=O)NCCC(C)C	none
CCOc1cc(CNc2ccc(O)cc2)cc(Cl)c1OCc1ccc(Cl)cc1	RBX1-CUL1 inh 86
Cn1c(=O)c2c(nc(NN=CC3C(=O)NC(=S)N(c4ccc(Cl)cc4)C3=O)n2C)n(C)c1=O (stereo unspecified)	none
COC(=O)c1cc(-c2ccc(/C=C3/SC(=O)NC3=O)o2)ccc1Cl	none
O=C([O-])CC[n+]1c2ccccc2n2nc3c(cc21)c1cccc2cccc3c21	none
CCOc1cc(/C=C2\C(=O)NN(c3ccccc3)C2=O)ccc1OCc1ccccc1C	none
Cc1ccc(N(CC(=O)NCCSCc2ccccc2Cl)S(=O)(=O)c2ccccc2)cc1	none
O=C(CN1CCc2ccccc21)NC1CCCCCC1	none
COc1ccc(NC(=O)C(C)Oc2ccccc2)c(OC)c1 (stereo unspecified)	none
O=C(O)CN1C(=O)C(=O)c2cc(Br)ccc21	none
CCCN1CCN(C(=O)Nc2ccc(C)cc2)CC1	none
CCN1CCN(Cc2nc(N)nc(Nc3ccc(Cl)cc3)n2)CC1	none
Cc1nc2ncc3c(=O)n(CCCN4CCOCC4)ccc3n2n1	none
CCCCOc1ccc(N2C(=O)c3ccccc3C2=O)cc1	none
O=C(O)c1cc2oc3ccccc3c3ccccc3oc2cc1C(=O)Nc1cccc(Cl)c1	RBX1-CUL1 inh 39.9
O=C1CC(c2cccc(F)c2F)c2cc3c(cc2N1)OCO3 (stereo unspecified)	none
Cc1cc(Cl)ccc1NC(=O)CSc1nnc(C(NC(=O)c2ccccc2)C(C)C)n1C (stereo unspecified)	none
CN=C1CC=CC=C(c2ccc3cc4c(cc3n2)OCO4)C1=O	none
Cc1cccc2sc(NC(=O)c3ccccc3I)nc12	none
CN(C(=S)NC(=O)c1ccccc1Br)c1ccccc1	none
Cc1cc(C)n(-c2cc(Oc3ccc(F)cc3)ncn2)n1	none
Cc1ccc(S(=O)(=O)C(F)F)cc1	none
CCC(=O)Nc1cccc(NC(=O)CC)n1	none
CCSc1nnc(NC(=O)c2cc(-c3ccc(C)o3)nc3ccccc23)s1	RBX1-CUL1 inh 81
CCOC(=O)Cn1cc(/C=C2\C(=O)NC(=O)N(Cc3ccccc3)C2=O)c2ccccc21	none
Cc1[nH][nH]c(=O)c1C(c1c(C)[nH][nH]c1=O)c1cn(Cc2ccccc2Cl)c2ccccc12	RBX1-CUL1 inh 68
Cc1cc(/C=C2\SC(=Nc3cccc(Cl)c3Cl)NC2=O)c(C)n1-c1ccc2c(c1)OCO2	none
Clc1cc(/C=C\c2ccccc2)c(Br)s1	none
O=C(Nc1nc(-c2ccc3ccccc3c2)cs1)C(Sc1ccccc1)c1ccccc1 (stereo unspecified)	none
O=C(O)c1cc2cc(Br)ccc2oc1=O	none
CN1CCN(c2cc3ccccc3c(=O)c3ccccc23)CC1	none
CC(=C/C(=O)O)/C=C/c1ccc(Cl)o1	none
O=C(/C=C/c1ccco1)NCc1cccc(CNC(=O)/C=C/c2ccco2)c1	RBX1-CUL1 inh 97
CC1=NN(c2ccccc2)C(=O)/C1=C/c1ccccc1OCc1ccccc1C	none
CC(=O)N=C1C(=O)c2c(NC(C)=O)cccc2C(=O)C1Br (stereo unspecified)	RBX1-CUL1 inh 60
O=C(CN1C(=O)S/C(=C/c2ccc(O)c(Br)c2)C1=O)Nc1cccc2ccccc12	none
CCOC(=O)c1nn(-c2ccc3c(c2)OCCO3)cc1O	none
O=C1NN(c2ccc(Br)cc2)C(=O)/C1=C\c1ccc(-c2ccccc2)o1	none
CC(=O)CC1C(C(C(C)=O)C(C)=O)N(C(C)=O)c2ccccc2N1C (stereo unspecified)	none
Cc1cc(=O)[nH]c(SCC(=O)c2ccc(O)c(O)c2)n1	none
Cc1ccccc1OCc1nnc(SCC(=O)Nc2cccc(C(F)(F)F)c2)n1C	none
COc1ccc(C(C#N)(CCC#N)CCC#N)cc1	none
Cc1ccc(C(=O)c2coc3ccc(O)c(Cl)c23)cc1	none
Cc1cc(C)cc(NC(=O)CSc2nc3sc4c(c3c(=O)n2-c2ccc(C)c(C)c2)CCCC4)c1	none
CC(=O)c1ccc(NC(=O)/C=C/c2ccc(C)o2)cc1	none
Cc1ccccc1N1CCN(C(=O)CC2(c3ccccc3C)CC(=O)N(Cc3ccncc3)C2=O)CC1 (stereo unspecified)	none
Cc1ccc(N2NC(=O)/C(=C/c3ccc(-c4ccccc4F)o3)C2=O)cc1C	none
O=C(O)CCC(=O)Nc1ccccc1C(=O)Nc1cccc(Cl)c1	none
O=C(N/N=C/c1ccc(C(F)(F)F)cc1)c1cc2c(ccc3ccccc32)o1	none
CCOC(=O)N1CCN(C(=O)CC2(c3cccc(C(F)(F)F)c3)CC(=O)N(C3CC3)C2=O)CC1 (stereo unspecified)	none
O=C1NC(=S)N(c2ccc(F)cc2)C(=O)/C1=C\c1cccc(F)c1	none
CCOc1ccc(-c2cc(C(=O)N3N=C(C(F)F)CC3(O)C(F)F)c3cc(C)ccc3n2)cc1 (stereo unspecified)	none
CC(C)C(C(=O)OCC(=O)c1cccc([N+](=O)[O-])c1)N1C(=O)c2c(Cl)c(Cl)c(Cl)c(Cl)c2C1=O (stereo unspecified)	none
CCOC(=O)C1=C(C)N=c2s/c(=C\c3cc(I)c(O)c(OC)c3)c(=O)n2C1c1ccc(OC)cc1 (stereo unspecified)	RBX1-CUL1 inh 46
Oc1ccc(NCc2cccc(OCc3ccc(Cl)cc3Cl)c2)cc1	RBX1-CUL1 inh 39
COc1cc(/C=C2\C(=O)NN(c3ccccc3)C2=O)cc(Br)c1OCCCOc1ccc(Cl)cc1	RBX1-CUL1 inh 55.3
O=C1NC(=S)S/C1=C/C=C/c1ccccc1Cl	none
O=C1N=C(Cc2ccc(O)c(I)c2)C(=O)N1c1ccc(Cl)cc1	none
COc1ccc(C(=O)C2C(=O)C(=O)N(CCN(C)C)C2c2ccc(OCc3ccccc3)cc2)cc1 (stereo unspecified)	none
O=C(O)c1ccc(C(=O)c2c3c(=O)n(-c4ccccc4[N+](=O)[O-])c(=O)c3cc3c(=O)n(-c4ccccc4[N+](=O)[O-])c(=O)c23)cc1	none
COc1ccc(N2C=C(C)C3=S2N(c2ccccc2)N=C3C)cc1 (stereo unspecified)	none
CCN(CC)N=Nc1nc[nH]c1[N+](=O)[O-]	none
O=C(Cn1nnnc1CN1CCCCCC1)N1CCN(c2ccncc2)CC1	none
O=C(Cc1cccs1)NC1CCCCC1	none
Cc1nc(N2CCC(C(=O)NCC3CCN(C4CCCC4)CC3)CC2)nc2ccc(C(C)C)cc12	none
O=C(O)COc1ccc(Br)cc1/C=C1\SC(=O)N(c2cccc(Cl)c2)C1=O	RBX1-CUL1 inh 51
O=C(O)c1ccc(-c2ccc(/C=c3/sc4n(c3=O)C(c3ccc(F)cc3)C3=C(N=4)c4ccccc4CC3)o2)cc1Cl (stereo unspecified)	RBX1-CUL1 inh 58
Cc1cccc(/C=C2/SC(=O)N(Cc3ccccc3C#N)C2=O)n1	none
O=C1NC(=Nc2ccc(F)cc2)S/C1=C\c1ccc(O)c(Br)c1	none
COc1cccc(S(=O)(=O)c2c(C)cc(C)cc2C)c1	none
O=C1C(CSCc2ccccc2)NC(=S)N1C1CCCCC1 (stereo unspecified)	none
Cc1ccc(-c2cc(C(=O)Nc3sc4c(c3C(N)=O)CCC(C(C)(C)C)C4)c3ccccc3n2)o1 (stereo unspecified)	none
COC(=O)C1CCN(CC(O)COc2cccc(CN(C)Cc3ccn[nH]3)c2)CC1 (stereo unspecified)	none
c1ccc(Nc2nc(Nc3ccccc3)nc(-n3cccn3)n2)cc1	none
O=C(Nc1ccc2nc(SCC(=O)N3CCOCC3)sc2c1)c1cccc(F)c1	none
O=C(CSc1ncccc1C(=O)O)c1ccc(O)c(O)c1	RBX1-CUL1 inh 31

Compound activity as filed in PubChem.
